Reference: PubChem BioAssay
Where “and” joins values, the source holds several entries; their conditions need not be identical. Equal values may be shown once. Inconclusive results are not listed. Calls of active or inactive are those of the source.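 How the source made its calls, unless noted: active means normalized viability below 100% at a tested concentration; inactive means the rest.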

Tests used:
[1] = viability loss in pontine glioma line – cell-based, SU-DIPG-XVII, MIPE5.0, CellTiter-Glo, qHTS, dose response (AID 1347060; cut-off not given, nearly all actives have AC50 up to about 26 µM;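 on AC50: cells exposed to compound for 48 hours before viability readout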); conditions: CellTiter-Glo ATP luminescence
[2] = viability loss in pontine glioma line – cell-based, JHH-DIPG-1, MIPE4.0, CellTiter-Glo, qHTS, dose response (AID 1347062; cut-off not given, nearly all actives have AC50 up to about 27 µM;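 on AC50: cells exposed to compound for two days before readout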); conditions: JHH-DIPG-1 viability, CellTiter-Glo ATP luminescence
[3] = viability loss in pontine glioma line – cell-based, SU-DIPG-XIII, MIPE5.0, CellTiter-Glo, qHTS, dose response (AID 1347064; cut-off not given, nearly all actives have AC50 up to about 23 µM;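 on AC50: cells exposed to compound for 48 hours before the viability read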); conditions: CellTiter-Glo ATP luminescence
[4] = viability loss in pontine glioma line – cell-based, SU-DIPG-XXV, MIPE5.0, CellTiter-Glo, qHTS, dose response (AID 1347065; cut-off not given, nearly all actives have AC50 up to about 26 µM;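 further: cells exposed to compound for 48 hours before ATP readout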); conditions: CellTiter-Glo ATP luminescence
[5] = growth inhibition of DIPG cells – cell-based, MIPE4.0 library, CellTiter-Glo luminescence, qHTS (AID 1347066; cut-off not given, nearly all actives have AC50 up to about 30 µM;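 further: cells exposed to compound for 48 hours before readout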); conditions: SU-DIPG-VI viability, CellTiter-Glo ATP luminescence
[6] = JHH-DIPG-1 glioma cell viability, MIPE5.0 library, CellTiter-Glo luminescence, qHTS (AID 1347067; cut-off not given, nearly all actives have AC50 up to about 26 µM;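 further: cells exposed to compound for 48 hours before readout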); conditions: JHH-DIPG-1 glioma viability, CellTiter-Glo ATP luminescence
[7] = growth inhibition of DIPG cells – cell-based, MIPE5.0 library, qHTS (AID 1347068; cut-off not given, nearly all actives have IC50 up to about 30 µM); conditions: SU-DIPG-XXV viability
[8] = drug combination growth inhibition, ovarian cancer – cell-based, oncology-focused library, rucaparib conditional, profiling panel (AID 1508598); conditions: patient-derived ovarian cancer cells, CellTiter-Glo viability, 144 h, stronger effect = lower value
[9] = viability loss with induced miR-34 in A549 – imaging, A549 dox-inducible miR-34, nuclei and caspase counts, primary screen (AID 1347080;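 active means compounds whose cell count with miR-34 switched on is under 0.7 times the count with it off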); conditions: A549 miR-34 inducible, Hoechst nuclei count, 48 h
[10] = compounds altering HSF1 focus formation in cells – imaging, Selleck Cancer Library (AID 1347162; in the data active means plate-normalised HSF1 focus index below about 0.46); conditions: human cells, HSF1 nuclear foci imaging, at 10 µM; SSMD: measured here: HSF1 foci SSMD mean; cell count: measured here: cell number; plate-normalised HSF1 focus index: stronger effect = lower value
[11] = MELAS cybrid and Rieske KO viability enhancers – cell-based, MELAS cybrids, Rieske KO mouse fibroblasts, CellTiter-Glo, primary screen (AID 1508586;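 active means mean z-score across replicates of 1.96 or higher in either the MELAS or the Rieske mutant cell line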;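 further: z relative to plate mean and SD of compound and empty wells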); conditions: low glucose
[12] = at 0.000305 µM, OCI-C5x cells, with rucaparib 10 µM, 100% = cells with rucaparib alone
[13] = at 0.000305 µM, OCI-C5x cells, without rucaparib
[14] = at 0.000305 µM, OCI-P5x cells, with rucaparib 20 µM, 100% = cells with rucaparib alone
[15] = at 0.000305 µM, OCI-P5x cells, without rucaparib
[16] = at 0.00122 µM, OCI-C5x cells, with rucaparib 10 µM, 100% = cells with rucaparib alone
[17] = at 0.00122 µM, OCI-C5x cells, without rucaparib
[18] = at 0.00122 µM, OCI-P5x cells, with rucaparib 20 µM, 100% = cells with rucaparib alone
[19] = at 0.00122 µM, OCI-P5x cells, without rucaparib
[20] = at 0.00488 µM, OCI-C5x cells, with rucaparib 10 µM, 100% = cells with rucaparib alone
[21] = at 0.00488 µM, OCI-C5x cells, without rucaparib
[22] = at 0.00488 µM, OCI-P5x cells, with rucaparib 20 µM, 100% = cells with rucaparib alone
[23] = at 0.00488 µM, OCI-P5x cells, without rucaparib
[24] = at 0.0195 µM, OCI-C5x cells, with rucaparib 10 µM, 100% = cells with rucaparib alone
[25] = at 0.0195 µM, OCI-C5x cells, without rucaparib
[26] = at 0.0195 µM, OCI-P5x cells, with rucaparib 20 µM, 100% = cells with rucaparib alone
[27] = at 0.0195 µM, OCI-P5x cells, without rucaparib
[28] = at 0.0781 µM, OCI-C5x cells, with rucaparib 10 µM, 100% = cells with rucaparib alone
[29] = at 0.0781 µM, OCI-C5x cells, without rucaparib
[30] = at 0.0781 µM, OCI-P5x cells, with rucaparib 20 µM, 100% = cells with rucaparib alone
[31] = at 0.0781 µM, OCI-P5x cells, without rucaparib
[32] = at 0.313 µM, OCI-C5x cells, with rucaparib 10 µM, 100% = cells with rucaparib alone
[33] = at 0.313 µM, OCI-C5x cells, without rucaparib
[34] = at 0.313 µM, OCI-P5x cells, with rucaparib 20 µM, 100% = cells with rucaparib alone
[35] = at 0.313 µM, OCI-P5x cells, without rucaparib
[36] = at 1.25 µM, OCI-C5x cells, with rucaparib 10 µM, 100% = cells with rucaparib alone
[37] = at 1.25 µM, OCI-C5x cells, without rucaparib
[38] = at 1.25 µM, OCI-P5x cells, with rucaparib 20 µM, 100% = cells with rucaparib alone
[39] = at 1.25 µM, OCI-P5x cells, without rucaparib
[40] = at 5 µM, OCI-C5x cells, with rucaparib 10 µM, 100% = cells with rucaparib alone
[41] = at 5 µM, OCI-C5x cells, without rucaparib
[42] = at 5 µM, OCI-P5x cells, with rucaparib 20 µM, 100% = cells with rucaparib alone
[43] = at 5 µM, OCI-P5x cells, without rucaparib

O=C(O)CCNc1cc(N2CCc3ccccc3CC2)nc(-c2ccccn2)n1
inactive: outcome [1] | outcome [2] | outcome [3] | outcome [4] | outcome [5] | outcome [6] | outcome [7]

CCC[C@H](Nc1nc(-c2ccc(NC(=O)NCC)c(OC)c2)ncc1C)c1cccnc1
active: AC50 [1] 0.132 µM | AC50 [2] 0.0148 µM | AC50 [3] 0.186 µM | AC50 [4] 0.118 µM | AC50 [6] 0.132 µM | viability [8, 12] 92.2% | viability [8, 15] 99.6% | viability [8, 19] 97.7% | viability [8, 23] 90.5% | viability [8, 24] 98.1% | viability [8, 25] 30.6% | viability [8, 26] 85.4% | viability [8, 27] 15.9% | viability [8, 28] 35.4% | viability [8, 29] 23.5% | viability [8, 30] 51.3% | viability [8, 31] 13% | viability [8, 32] 39.7% | viability [8, 33] 22.5% | viability [8, 34] 44.4% | viability [8, 35] 11% | viability [8, 36] 38% | viability [8, 37] 23.4% | viability [8, 38] 41.8% | viability [8, 39] 9.8% | viability [8, 40] 39.3% | viability [8, 41] 25.1% | viability [8, 42] 50.6% | viability [8, 43] 10.1%
inactive: viability [8, 13] 101% | viability [8, 14] 107% | viability [8, 16] 104% | viability [8, 17] 103% | viability [8, 18] 103% | viability [8, 20] 104% | viability [8, 21] 110% | viability [8, 22] 100%

CS(=O)(=O)c1ccc(C(=O)Nc2ccc(Cl)c(-c3ccccn3)c2)c(Cl)c1
2.58: SSMD [10]
8790 and 6720: cell count ([9]; measured here: total cells with miR-34 induction, stronger effect = lower value)
active: viability [8, 14] 92.5% | viability [8, 23] 97.6% | viability [8, 42] 97.4% | viability [8, 43] 99.8%
10200 and 7460: cell count ([9]; measured here: total cells without miR-34 induction)
inactive: outcome [1] | outcome [2] | outcome [3] | outcome [4] | outcome [5] | outcome [6] | outcome [7] | fold change ([9]; stronger effect = lower value, cell number ratio, induced over uninduced) 0.865 and 0.901 | plate-normalised HSF1 focus index [10] 1.15 | z-score ([11]; MELAS cybrid survival, CellTiter-Glo 48 h, stronger effect = higher value) 0.265 and -0.383 | viability [8, 12] 124% | viability [8, 13] 125% | viability [8, 15] 106% | viability [8, 16] 126% | viability [8, 17] 125% | viability [8, 18] 103% | viability [8, 19] 102% | viability [8, 20] 125% | viability [8, 21] 124% | viability [8, 22] 106% | viability [8, 24] 115% | viability [8, 25] 117% | viability [8, 26] 107% | viability [8, 27] 102% | viability [8, 28] 123% | viability [8, 29] 116% | viability [8, 30] 106% | viability [8, 31] 103% | viability [8, 32] 125% | viability [8, 33] 127% | viability [8, 34] 108% | viability [8, 35] 104% | viability [8, 36] 133% | viability [8, 37] 116% | viability [8, 38] 108% | viability [8, 39] 104% | viability [8, 40] 158% | viability [8, 41] 149%
7240: cell count [10]
0.712 and 0.902: fold change ([9]; measured here: relative caspase fold change +Dox/-Dox)
0.641 and 0.534: z-score ([11]; Rieske KO mouse fibroblast survival, CellTiter-Glo 72 h)
